These results are taken from the supplement of paper PMC6555819.

Common to all, as to assay: PBM binding z-score (relative to random genomic background probes); higher = stronger binding; sequences stand for … in GC…GCGATTGACAGCGTAGAATGAAGG
Experiment [1] has as its system FXR:RXRa (NR concentration 270 nM, RXRa partner concentration 90 nM). An outline of the steps:
(§1)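 Binding z-scores take random background probes as their reference. They come from custom Agilent 4×180K protein-binding microarrays incubated 1 h with ligand-free nuclear receptor dimers, with antibodies against each partner (one per run) detecting binding. Scanned fluorescence was regression-normalized.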

Experiment [2] relates to LXRa:RXRa (NR concentration 270 nM, RXRa partner concentration 90 nM). An outline of the steps:
as §1

Experiment [3] deals with LXRa homodimer (NR concentration 270 nM). Summed up: as §1
Experiment [4] deals with LXRb:RXRa (NR concentration 270 nM, RXRa partner concentration 90 nM). An outline of the steps:
as §1

Experiment [5] relates to LXRb homodimer (NR concentration 270 nM). Summed up: as §1
For experiment [6], the system named is PPARa:RXRa (NR concentration 270 nM, RXRa partner concentration 90 nM). Summed up:
as §1

In experiment [7] the test system is PPARg:RXRa (NR concentration 180 nM, RXRa partner concentration 90 nM). An outline of the steps:
as §1

Experiment [8] deals with PPARg:RXRa 270nM:90nM, anti-RXR (NR concentration 270 nM, RXRa partner concentration 90 nM). Summed up: as §1
The test system of experiment [9] is PPARg:RXRa 30nM:10nM, anti-RXR (NR concentration 30 nM, RXRa partner concentration 10 nM). Summed up: as §1
The test system of experiment [10] is PPARg:RXRa 90nM:30nM, anti-RXR (NR concentration 90 nM, RXRa partner concentration 30 nM). Summed up:
as §1

As for CCTAGCAGGCCAATCTGGTTCACTCAAGGCTTGA, the PBM binding z-score in experiment [1] is -0.121; in experiment [2], 0.131; in experiment [3] it was -0.596; in experiment [4] it was -0.16; in experiment [5] it was -0.887; in experiment [6], 0.0157. The PBM binding z-score was -0.419 in experiment [7], -0.488 in experiment [8], -0.776 in [9] and -0.865 in experiment [10].

With CATCCAAGGTCAGAGAGGTCAGTGAATGCCGAGT, the PBM binding z-score in experiment [1] is 6.31; in experiment [2], 5.84; in experiment [3] it was 4.54; in experiment [4], 4.58; in experiment [5] it was 1.57; in experiment [6], 5.23. In addition, the PBM binding z-score came to 4.13 in experiment [7], 4.43 in experiment [8], 1.5 in [9] and 2.83 in experiment [10].

Take ATATGTAGGTTACATCCGGGTCGTTCAGGCTATG: the PBM binding z-score came to 1.06 in experiment [1]; 2.86 in experiment [2]; 0.557 in experiment [3]; 1.67 in [4]; 0.653 in experiment [5]; 3.5 in [6]. Also, the PBM binding z-score in experiment [7] worked out at 5.18; in experiment [8], 4.47; in experiment [9], 1.66; in experiment [10], 3.49.

On to ATATGTAGGTTGTCGGGTCATTCAGTTTGCGCAT, for which the PBM binding z-score in experiment [1] was found to be 2.12; in [2], 2.15; in experiment [3] it was 1.45; in experiment [4] it was 2.65; in experiment [5], 0.953; in [6], 3.6. For the same sequence, the PBM binding z-score was 2.89 in [7], 3.27 in [8], 1.09 in experiment [9] and 2.63 in [10].

As for TAGCCTAGGTCATGTGCCAGTATACCACGCGAAC, the PBM binding z-score in [1] was 4.24; in experiment [2] it was 3.24; in [3], 0.572; in experiment [4] it was 2.7; in experiment [5], 0.626; in experiment [6] it was 3.58. Besides, the PBM binding z-score in [7] turned out to be 2.79; in experiment [8] it was 2.86; in experiment [9] it was 0.838; in experiment [10] it was 2.06.

CGAACTAGGTCATCCAGAACAGTGAATACATTGA: the PBM binding z-score in [1] was 4.08; in [2] it was 2.69; in [3], 0.739; in experiment [4], 2.14; in experiment [5] it was 0.118; in experiment [6] it was 4.64. In addition, the PBM binding z-score came to 7.99 in experiment [7], 6.91 in experiment [8], 4.38 in experiment [9] and 6.42 in experiment [10].

Turning to CGTCAAAGTTGAAGGTAACGTAACAGAAAGCAGC, the PBM binding z-score in [1] is -0.11; in experiment [2], -0.00279; in experiment [3] it was -0.157; in experiment [4] it was 0.207; in experiment [5], -0.458; in experiment [6], 1.02. The PBM binding z-score came to 0.813 in experiment [7], 1.01 in experiment [8], 0.188 in [9] and 0.76 in experiment [10].

For TCTATTAGTTGATTAGGGCAACTGAAACAGCGGA, the PBM binding z-score in [1] was 0.195; in experiment [2], 0.677; in experiment [3], 0.0182; in experiment [4], 0.747; in [5] it was 0.522; in experiment [6], 0.782. Moreover, the PBM binding z-score came out at 0.0466 in experiment [7], 1.87 in experiment [8], 3.5 in [9] and 2.6 in [10].

For the sequence TCGAGTAGGTTAGTCTGGGCATTCAGCCAACATA, the PBM binding z-score is -0.238 in experiment [1]; -0.131 in experiment [2]; -0.19 in experiment [3]; -0.216 in [4]; -1.35 in [5]; 0.169 in [6]. Besides, the PBM binding z-score was -0.258 in [7], 0.528 in [8], 0.844 in experiment [9] and 0.781 in experiment [10].

For the sequence TCGAGTAGGTTAGGGGCTTTCAGAATGGCGTCGA, the PBM binding z-score is -0.147 in experiment [1]; 0.172 in experiment [2]; -0.23 in experiment [3]; 0.6 in experiment [4]; -0.232 in experiment [5]; 0.524 in experiment [6]. The PBM binding z-score in experiment [7] worked out at 0.208; in experiment [8] it was 1.76; in experiment [9] it was 0.813; in experiment [10] it was 1.15.

Turning to TAGCCTAGGTCATTCAGGGGCCAGTTTAGAAAGC, the PBM binding z-score is 4.19 in experiment [1]; 3.81 in [2]; 1 in [3]; 3.32 in experiment [4]; 0.887 in experiment [5]; 3.8 in experiment [6]. In addition, the PBM binding z-score worked out at 1.98 in experiment [7], 2.15 in [8], 0.497 in experiment [9] and 1.59 in experiment [10].

Consider GCGACTGGGGCATCAGTAGGTTACCATAACTTAA, for which the PBM binding z-score is -0.329 in experiment [1]; -0.299 in experiment [2]; -0.273 in [3]; 0.586 in experiment [4]; -0.678 in experiment [5]; 1.55 in experiment [6]. Moreover, the PBM binding z-score came to 1.69 in experiment [7], 1.5 in experiment [8], 0.0376 in [9] and 0.86 in [10].
